Test results published in the supplement of paper PMC7724964.

T1: LBR 1-67 LBR_tudor (domain begin residue: 1, domain end residue: 67), Q14739
T1 chain: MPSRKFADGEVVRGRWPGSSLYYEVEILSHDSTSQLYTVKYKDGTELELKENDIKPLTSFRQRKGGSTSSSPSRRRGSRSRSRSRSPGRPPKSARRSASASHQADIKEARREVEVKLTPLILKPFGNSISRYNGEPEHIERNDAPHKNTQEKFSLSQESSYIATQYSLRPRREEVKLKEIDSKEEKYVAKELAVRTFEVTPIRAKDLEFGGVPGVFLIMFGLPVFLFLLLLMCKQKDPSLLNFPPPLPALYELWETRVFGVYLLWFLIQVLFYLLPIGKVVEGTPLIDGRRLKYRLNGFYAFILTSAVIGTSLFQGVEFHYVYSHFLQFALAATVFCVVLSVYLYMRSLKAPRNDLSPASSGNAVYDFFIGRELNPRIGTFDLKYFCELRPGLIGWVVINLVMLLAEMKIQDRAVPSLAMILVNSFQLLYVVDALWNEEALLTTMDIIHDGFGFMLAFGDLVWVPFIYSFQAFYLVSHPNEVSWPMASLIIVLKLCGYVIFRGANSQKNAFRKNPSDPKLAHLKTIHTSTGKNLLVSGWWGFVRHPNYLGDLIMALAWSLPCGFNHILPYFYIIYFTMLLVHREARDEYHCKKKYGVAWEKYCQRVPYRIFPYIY

T2: ZGPAT 120-268 zf-CCCH+TUDOR (domain begin residue: 120, domain end residue: 268), Q8N5A5
T2 chain: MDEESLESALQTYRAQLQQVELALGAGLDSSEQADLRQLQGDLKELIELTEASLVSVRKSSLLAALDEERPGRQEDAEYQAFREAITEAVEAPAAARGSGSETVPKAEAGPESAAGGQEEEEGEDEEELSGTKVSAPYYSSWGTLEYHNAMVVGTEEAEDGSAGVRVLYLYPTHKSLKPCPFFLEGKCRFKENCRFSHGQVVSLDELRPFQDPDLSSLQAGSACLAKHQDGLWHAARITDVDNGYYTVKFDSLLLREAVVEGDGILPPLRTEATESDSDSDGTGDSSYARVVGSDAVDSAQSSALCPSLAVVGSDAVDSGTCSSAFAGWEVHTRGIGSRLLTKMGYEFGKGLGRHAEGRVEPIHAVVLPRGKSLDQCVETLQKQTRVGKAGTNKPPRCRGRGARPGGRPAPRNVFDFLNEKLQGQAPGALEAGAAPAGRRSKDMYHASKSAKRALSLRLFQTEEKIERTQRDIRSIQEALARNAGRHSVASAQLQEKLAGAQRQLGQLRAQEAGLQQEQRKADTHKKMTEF

T3: LRP5 340-601 Ldl_recept_b (domain begin residue: 340, domain end residue: 601), O75197
T3 chain: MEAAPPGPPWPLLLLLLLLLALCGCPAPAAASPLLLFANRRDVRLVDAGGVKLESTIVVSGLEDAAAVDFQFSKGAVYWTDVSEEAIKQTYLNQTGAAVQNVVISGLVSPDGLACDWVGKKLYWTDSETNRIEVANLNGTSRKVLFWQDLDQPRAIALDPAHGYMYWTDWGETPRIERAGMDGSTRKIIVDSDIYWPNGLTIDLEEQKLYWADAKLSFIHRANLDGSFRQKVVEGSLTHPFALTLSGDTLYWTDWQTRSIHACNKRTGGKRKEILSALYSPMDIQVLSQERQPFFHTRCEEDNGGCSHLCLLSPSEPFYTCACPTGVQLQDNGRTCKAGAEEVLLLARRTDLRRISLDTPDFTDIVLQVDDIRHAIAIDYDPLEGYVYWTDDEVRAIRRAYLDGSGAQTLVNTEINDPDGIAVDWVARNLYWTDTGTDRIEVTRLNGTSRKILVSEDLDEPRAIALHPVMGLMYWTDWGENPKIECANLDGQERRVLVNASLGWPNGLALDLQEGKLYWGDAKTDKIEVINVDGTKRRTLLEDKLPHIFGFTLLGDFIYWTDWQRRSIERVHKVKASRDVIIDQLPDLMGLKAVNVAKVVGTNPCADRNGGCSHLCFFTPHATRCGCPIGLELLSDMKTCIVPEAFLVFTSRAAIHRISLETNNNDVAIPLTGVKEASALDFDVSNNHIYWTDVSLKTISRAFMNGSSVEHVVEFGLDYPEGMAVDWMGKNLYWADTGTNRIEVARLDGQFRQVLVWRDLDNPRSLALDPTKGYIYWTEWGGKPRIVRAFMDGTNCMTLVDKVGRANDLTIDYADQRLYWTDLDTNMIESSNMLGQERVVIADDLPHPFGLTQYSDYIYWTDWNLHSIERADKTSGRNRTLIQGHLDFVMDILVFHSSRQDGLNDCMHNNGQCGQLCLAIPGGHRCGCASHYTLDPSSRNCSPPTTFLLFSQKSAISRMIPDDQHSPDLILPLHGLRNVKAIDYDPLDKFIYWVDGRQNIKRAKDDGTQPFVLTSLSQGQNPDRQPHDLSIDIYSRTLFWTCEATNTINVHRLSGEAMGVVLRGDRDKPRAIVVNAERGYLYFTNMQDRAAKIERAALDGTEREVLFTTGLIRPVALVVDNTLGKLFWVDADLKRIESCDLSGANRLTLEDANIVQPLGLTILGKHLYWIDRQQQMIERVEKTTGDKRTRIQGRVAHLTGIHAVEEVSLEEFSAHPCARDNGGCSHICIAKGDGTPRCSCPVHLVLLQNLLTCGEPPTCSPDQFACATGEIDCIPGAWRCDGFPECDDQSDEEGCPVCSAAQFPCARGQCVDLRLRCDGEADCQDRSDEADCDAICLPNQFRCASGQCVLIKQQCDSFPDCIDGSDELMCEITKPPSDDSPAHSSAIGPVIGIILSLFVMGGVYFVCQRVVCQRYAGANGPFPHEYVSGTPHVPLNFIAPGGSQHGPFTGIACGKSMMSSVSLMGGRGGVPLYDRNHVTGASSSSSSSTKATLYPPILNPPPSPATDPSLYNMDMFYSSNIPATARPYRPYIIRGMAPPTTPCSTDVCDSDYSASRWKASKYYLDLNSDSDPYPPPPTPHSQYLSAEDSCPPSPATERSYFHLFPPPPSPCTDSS


The binders below were run against KDM6A 1-520 TPR_8 (domain begin residue: 1, domain end residue: 520), O15550 (assay: phage ELISA signal ratio (GST-PRM binding over GST background); higher = stronger binding of peptide-phage to the PRM).
Method in brief: (§1)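 Five rounds of selection were carried out against human peptide recognition domains fused to the C-terminus of glutathione S-transferase (GST) and expressed in 96-well plates. The M13 phage library presented randomized hexadecapeptides, cysteine-free and glycine-flanked, on the gene-8 major coat protein. For each value, the phage ELISA signal on the GST-domain fusion was divided by the signal on GST alone.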

Sequence of KDM6A 1-520 TPR_8 (domain begin residue: 1, domain end residue: 520), O15550 (O15550 whole entry, the tested form may be a part): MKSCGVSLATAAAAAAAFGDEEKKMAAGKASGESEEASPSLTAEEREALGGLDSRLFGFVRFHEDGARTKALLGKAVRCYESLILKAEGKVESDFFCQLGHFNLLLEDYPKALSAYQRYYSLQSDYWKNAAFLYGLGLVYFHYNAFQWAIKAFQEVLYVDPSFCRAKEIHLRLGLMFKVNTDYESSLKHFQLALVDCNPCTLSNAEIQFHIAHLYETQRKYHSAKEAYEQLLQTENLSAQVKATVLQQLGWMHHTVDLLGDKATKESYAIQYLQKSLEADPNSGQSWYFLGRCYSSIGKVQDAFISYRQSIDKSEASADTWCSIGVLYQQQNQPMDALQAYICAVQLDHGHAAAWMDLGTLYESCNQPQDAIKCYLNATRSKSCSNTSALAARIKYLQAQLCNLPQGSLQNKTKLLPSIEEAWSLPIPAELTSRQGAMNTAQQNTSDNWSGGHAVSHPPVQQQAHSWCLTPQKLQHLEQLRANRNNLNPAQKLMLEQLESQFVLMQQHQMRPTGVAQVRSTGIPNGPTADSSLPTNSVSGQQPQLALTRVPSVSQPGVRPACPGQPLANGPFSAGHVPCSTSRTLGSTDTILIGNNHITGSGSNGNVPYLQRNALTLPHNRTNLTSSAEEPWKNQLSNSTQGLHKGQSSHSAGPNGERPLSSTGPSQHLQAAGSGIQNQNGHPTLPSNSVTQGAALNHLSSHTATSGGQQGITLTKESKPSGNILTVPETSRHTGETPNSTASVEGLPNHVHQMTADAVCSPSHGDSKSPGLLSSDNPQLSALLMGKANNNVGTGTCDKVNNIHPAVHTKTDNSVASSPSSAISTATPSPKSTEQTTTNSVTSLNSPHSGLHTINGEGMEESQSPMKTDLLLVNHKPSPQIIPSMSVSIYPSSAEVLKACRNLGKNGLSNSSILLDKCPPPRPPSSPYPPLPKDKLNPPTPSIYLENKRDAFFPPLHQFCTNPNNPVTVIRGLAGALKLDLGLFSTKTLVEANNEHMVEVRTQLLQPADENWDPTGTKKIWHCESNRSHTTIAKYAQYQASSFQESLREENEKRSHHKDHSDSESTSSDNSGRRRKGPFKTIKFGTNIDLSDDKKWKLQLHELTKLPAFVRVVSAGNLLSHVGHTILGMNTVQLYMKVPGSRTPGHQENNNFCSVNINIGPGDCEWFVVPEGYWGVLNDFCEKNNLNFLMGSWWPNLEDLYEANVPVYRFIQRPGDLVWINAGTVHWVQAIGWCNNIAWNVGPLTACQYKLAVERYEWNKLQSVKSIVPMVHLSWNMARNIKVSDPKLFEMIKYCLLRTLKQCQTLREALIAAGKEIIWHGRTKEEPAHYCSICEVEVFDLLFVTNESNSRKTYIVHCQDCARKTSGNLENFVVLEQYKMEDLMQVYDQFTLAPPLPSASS

Row | Binder | phage ELISA signal ratio
1 | SPNVVEYPDWFMWAIE | 7.87
2 | IYLDQWFEEISTYVPA | 8.33
3 | NYIEHMYDSMMYGSMT | 8.78
4 | WENIWDDMIEQIIIPQ | 8.83

The binders below were run against KMT2C 1055-1137 PHD (domain begin residue: 1055, domain end residue: 1137) in the same assay as above.
Method in brief: as §1

Row | Binder | phage ELISA signal ratio
5 | DNYMESMYEAMGDPKK | 6.88
6 | FETLEVIPGLGEFFKQ | 6.9

The binders below were run against KMT2C 995-1055 PHD (domain begin residue: 995, domain end residue: 1055) in the same assay as above.
Method in brief: as §1

Row | Binder | phage ELISA signal ratio
7 | VKTPVEDWKYLTFYYI | 6.07
8 | SIKGIYIDDVLRLIDQ | 6.63

Each binder was assayed against KPNB1 1-876 IBN_N+Arm (domain begin residue: 1, domain end residue: 876), Q14974 in the same assay as above.
Method in brief: as §1

Sequence of KPNB1 1-876 IBN_N+Arm (domain begin residue: 1, domain end residue: 876), Q14974 (Q14974 whole entry): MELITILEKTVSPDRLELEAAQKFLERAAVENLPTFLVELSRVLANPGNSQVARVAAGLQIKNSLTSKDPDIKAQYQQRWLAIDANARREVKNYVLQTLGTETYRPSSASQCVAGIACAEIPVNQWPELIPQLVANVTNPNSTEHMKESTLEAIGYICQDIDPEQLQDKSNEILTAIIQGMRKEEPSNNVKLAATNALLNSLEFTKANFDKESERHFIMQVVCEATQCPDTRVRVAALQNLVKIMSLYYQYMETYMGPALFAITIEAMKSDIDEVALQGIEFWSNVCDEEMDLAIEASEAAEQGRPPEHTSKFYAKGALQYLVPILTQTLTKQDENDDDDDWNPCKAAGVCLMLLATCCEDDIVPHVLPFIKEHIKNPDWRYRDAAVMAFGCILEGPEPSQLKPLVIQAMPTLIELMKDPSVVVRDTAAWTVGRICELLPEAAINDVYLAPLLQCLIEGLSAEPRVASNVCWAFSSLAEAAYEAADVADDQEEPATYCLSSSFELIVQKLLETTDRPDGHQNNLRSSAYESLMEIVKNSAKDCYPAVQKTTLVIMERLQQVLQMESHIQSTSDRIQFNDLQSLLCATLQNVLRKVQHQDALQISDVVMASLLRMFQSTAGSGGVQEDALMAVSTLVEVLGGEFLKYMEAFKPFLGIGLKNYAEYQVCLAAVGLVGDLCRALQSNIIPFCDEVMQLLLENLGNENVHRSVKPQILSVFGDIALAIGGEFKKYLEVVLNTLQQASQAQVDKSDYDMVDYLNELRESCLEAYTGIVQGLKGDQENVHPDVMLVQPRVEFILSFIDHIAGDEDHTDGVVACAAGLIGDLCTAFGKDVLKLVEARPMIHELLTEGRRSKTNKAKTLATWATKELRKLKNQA

Row | Binder | phage ELISA signal ratio
9 | YDFGPFMGVGAPSFQF | 9.88
10 | WISFPFSDWQGDLFTF | 10.3
11 | PHEFQWALWPSGVFVF | 14
12 | WQMWTPLGDLDQIYTF | 16.1
13 | WVETSTYPEWPAVFVF | 16.3
14 | LDWMSMFDDYSSLFSV | 16.8
15 | PSEWENYMSVGDIFIF | 16.9
16 | LDWVSMFEDNSSQFSV | 17.2
17 | PWPQEYTTDLTSVFWF | 19.7
18 | WDWVVREMSFDEVFIF | 20.4

Target: T1, LBR 1-67 LBR_tudor (domain begin …
Assay: as above
Method in brief: as §1

Row | Binder | phage ELISA signal ratio
19 | PFTAFFVMMEWVQVPK | 2.52
20 | PYDNYRVVQIPWLFSD | 3.18
21 | YNFIESMYTMEPMPMH | 3.33
22 | YGWETIWDTFPVDMPA | 3.69
23 | DDVTWMWPPGGYFVNM | 4.54
24 | QQQKHPNFALHYHQDQ | 6.64
25 | FHGIWVQDELRVWMMD | 8.63

These binders were tested against SETD1A 2-220 RRM_1 (domain begin residue: 2, domain end residue: 220), O15047 in the same assay as above.
Method in brief: as §1

Sequence of SETD1A 2-220 RRM_1 (domain begin residue: 2, domain end residue: 220), O15047 (O15047 whole entry): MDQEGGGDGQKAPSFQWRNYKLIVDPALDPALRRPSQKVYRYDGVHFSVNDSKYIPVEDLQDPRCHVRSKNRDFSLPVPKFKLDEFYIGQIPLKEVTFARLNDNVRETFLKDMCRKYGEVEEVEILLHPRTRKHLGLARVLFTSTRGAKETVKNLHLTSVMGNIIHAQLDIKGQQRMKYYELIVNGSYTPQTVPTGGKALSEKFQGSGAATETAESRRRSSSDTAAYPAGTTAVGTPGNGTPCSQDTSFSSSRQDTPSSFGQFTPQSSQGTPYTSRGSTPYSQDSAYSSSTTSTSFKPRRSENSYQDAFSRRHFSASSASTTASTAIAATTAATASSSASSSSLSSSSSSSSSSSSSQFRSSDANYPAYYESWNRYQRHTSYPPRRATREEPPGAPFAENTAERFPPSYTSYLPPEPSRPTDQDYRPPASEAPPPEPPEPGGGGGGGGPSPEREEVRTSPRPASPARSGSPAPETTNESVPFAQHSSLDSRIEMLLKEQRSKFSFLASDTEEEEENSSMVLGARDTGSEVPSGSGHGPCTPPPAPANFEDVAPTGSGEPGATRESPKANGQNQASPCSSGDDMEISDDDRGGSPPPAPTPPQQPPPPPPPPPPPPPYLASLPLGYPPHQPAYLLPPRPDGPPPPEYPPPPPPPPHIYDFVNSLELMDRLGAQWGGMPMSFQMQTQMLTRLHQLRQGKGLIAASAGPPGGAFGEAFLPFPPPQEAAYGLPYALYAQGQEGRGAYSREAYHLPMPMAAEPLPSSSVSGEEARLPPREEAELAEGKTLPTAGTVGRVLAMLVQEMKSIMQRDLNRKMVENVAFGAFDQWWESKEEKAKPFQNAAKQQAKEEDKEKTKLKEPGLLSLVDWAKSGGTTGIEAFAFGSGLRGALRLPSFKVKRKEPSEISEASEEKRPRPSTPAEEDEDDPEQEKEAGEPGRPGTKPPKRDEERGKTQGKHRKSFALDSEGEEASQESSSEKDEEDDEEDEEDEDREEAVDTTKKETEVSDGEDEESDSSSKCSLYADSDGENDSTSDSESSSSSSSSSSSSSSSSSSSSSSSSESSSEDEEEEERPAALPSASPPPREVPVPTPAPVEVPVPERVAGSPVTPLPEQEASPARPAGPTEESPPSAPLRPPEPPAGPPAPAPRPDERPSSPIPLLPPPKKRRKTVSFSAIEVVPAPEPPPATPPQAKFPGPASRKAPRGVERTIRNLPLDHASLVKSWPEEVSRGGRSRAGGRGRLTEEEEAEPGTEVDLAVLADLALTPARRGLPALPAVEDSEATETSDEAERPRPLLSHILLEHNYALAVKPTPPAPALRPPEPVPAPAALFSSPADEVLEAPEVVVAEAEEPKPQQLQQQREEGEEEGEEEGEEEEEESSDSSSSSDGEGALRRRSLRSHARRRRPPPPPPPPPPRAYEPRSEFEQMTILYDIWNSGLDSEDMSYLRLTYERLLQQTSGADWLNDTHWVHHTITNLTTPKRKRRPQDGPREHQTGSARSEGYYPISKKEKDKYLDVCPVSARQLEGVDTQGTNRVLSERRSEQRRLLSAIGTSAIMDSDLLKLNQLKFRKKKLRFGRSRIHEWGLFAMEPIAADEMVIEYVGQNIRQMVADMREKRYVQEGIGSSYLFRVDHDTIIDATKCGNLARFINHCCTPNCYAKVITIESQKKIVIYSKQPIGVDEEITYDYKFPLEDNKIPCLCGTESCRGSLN

Row | Binder | phage ELISA signal ratio
26 | YNFIESMYTMEPMPMH | 4.24

Target: T2, ZGPAT 120-268 zf-CCCH+TUDOR (domain …
Assay: as above
Method in brief: as §1

Row | Binder | phage ELISA signal ratio
27 | YNFIESMYTMEPMPMH | 3.65

Target: T3, LRP5 340-601 Ldl_recept_b (domain begin …
Assay: as above
Method in brief: as §1

Row | Binder | phage ELISA signal ratio
28 | EWSSNEWWDAYSAMTV | 7.31

These binders were tested against MAD2L1 2-205 HORMA (domain begin residue: 2, domain end residue: 205), Q13257 in the same assay as above.
Method in brief: as §1

Sequence of MAD2L1 2-205 HORMA (domain begin residue: 2, domain end residue: 205), Q13257 (Q13257 whole entry): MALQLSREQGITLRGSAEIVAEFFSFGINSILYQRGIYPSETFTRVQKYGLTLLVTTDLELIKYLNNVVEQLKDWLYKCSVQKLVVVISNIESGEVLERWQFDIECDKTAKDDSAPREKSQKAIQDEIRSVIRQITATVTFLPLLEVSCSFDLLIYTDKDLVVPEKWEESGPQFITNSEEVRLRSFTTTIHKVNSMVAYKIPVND

Row | Binder | phage ELISA signal ratio
29 | SGEWFKLPSFDEPRKG | 6.3
